ATXN2 expr inh – Primary qHTS for Inhibitors of ATXN expression | HEK-293 ATXN2-luciferase reporter, luminescence, 24 h | Potency, µM (top dose mostly 57 µM), for inactives: top-dose activity change, negative = inhibition, actives largely listed as inhibitors | actives 0.72% (n = 360,000) | AID 1745845, 2022; also: % is scaled to controls: 0 for no effect and ±100 for the full control effect; nearly all actives have a fitted effect of over 55% in size
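qHTS (up to 57 uM final) was run with 24 h compound exposure of reporter cells at 37 °C. Each well was multiplexed: SteadyGlo luminescence measured ATXN2-luciferase expression after a fluorogenic Gly-Phe-AFC viability readout (25 uM final).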
Nrf2 block – Nrf2 qHTS screen for inhibitors; A549 ARE-Fluc reporter, luciferase luminescence, 18-24 h; Potency, µM (series often up to 46 µM), for the others: at the top dose activity change, negative = inhibition, usual class: inhibitors; actives 2.1% (n = 360,000); AID 504444, 2011; also: % is scaled to controls: 0 for no effect and ±100 for the full control effect; nearly all actives have a fitted effect of over 60% in size
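Cells were seeded and rested 2 h, then exposed to compounds for 18-24 h. CellTiter-Fluor was read first as a viability measure. BugLite was added 15 min before the final luminescent read of ARE-luciferase activity in A549 cells.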
S2 tox – Viability Counterscreen for Primary qHTS for Inhibitors of ATXN expression; actives 0.49% (n = 400,000); Potency, µM (doses to about 56.7 µM), most hits filed as cytotoxic; S2 cells (HEK-293 line with an ATXN2-luciferase reporter) viability, CellTiter-Fluor protease fluorescence, 24 h; AID 651635, 2014; also: nearly all actives have a fitted effect of over 40% in size
A549 tox – Nrf2 qHTS screen for inhibitors: counterscreen for cytotoxicity; A549 ARE-Fluc cells, CellTiter-Fluor viability, 18-24 h; Potency, µM (series often up to 46 µM), without a hit: top-dose activity change, negative = cytotoxicity, hits mostly inhibitors; actives 0.16% (n = 390,000); also: % is scaled to controls: 0 for no effect and ±100 for the full control effect
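A549 ARE-Fluc cells in 5% FBS OPTI-MEM, 5000 cells/well, rested 2 h then exposed to compounds in concentration-response for 18-24 h at 37 °C. Viability by CellTiter-Fluor fluorescence (Ex 405/Em 525) after 30 min; luciferase luminescence (BugLite, 15 min, RT) read afterwards.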
HepG2 tox – qHTS for Inhibitors of TGF-b: Cytotox Counterscreen; HepG2 CAGA-GFP viability, ATP luminescence, 18 h; Potency, µM (highest dose often 46.1 µM), for inactives: at the top dose activity change, negative = cytotoxicity, actives largely listed as cytotoxic; actives 0.76% (n = 410,000); AID 588856, 2011
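HepG2 CAGA-GFP cells (1000/well, DMEM with 1% FBS) received compound, then TGF-beta at 500 pg/mL final, and were incubated 18 hours at 37 degrees C. Viability was read by CellTiter-Glo luminescence. Media-only wells were set as complete cell-killing and DMSO as no toxicity.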
TGFb inhibitor – qHTS for Inhibitors of TGF-b. HepG2 CAGA-GFP TGF-b/SMAD3 reporter, GFP fluorescence, 18 h; TGF-beta stimulated, 500 pg/mL final. Potency, µM (titrated, usually from 46.1 µM), without a hit: at the top dose activity, negative = inhibition, hits mostly inhibitors. actives 1.2% (n = 410,000); also: % is scaled to controls: 0 for no effect and ±100 for the full control effect; nearly all actives have a fitted effect of over 65% in size
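Smad-responsive CAGA-GFP expression was quantified in HEPG2 cells exposed to compounds and 500 pg/mL final TGF-beta for 18 h at 37 degrees C; unstimulated wells defined full inhibition.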
The depositor's hits bear a star; i = inactive; u = inconclusive; x = no result shown; ! = repeats disagree. The list is not random: actives were taken first. Their share in the collection is about 3.8%. Calls follow the shape of the dose curve; as a rule, active = well fitted curve in the direction sought with a large enough effect; inconclusive = small, poorly fitted or top-dose-only effect, or another doubt; inactive = no such curve, though single readings can be large; an effect the other way counts as inactive or inconclusive. Potency is read from the fitted curve at half-maximal effect.

SMILES	ATXN2 expr inh	Nrf2 block	S2 tox	A549 tox	HepG2 tox	TGFb inhibitor
CC(C)CC1C(=O)N2CCC[C@H]2[C@]2(O)O[C@](NC(=O)[C@@H]3C=C4c5cccc6[nH]c(Br)c(c56)C[C@H]4N(C)C3)(C(C)C)C(=O)N12 (some centres not stated)	x	16µM*	x	-5%	-25%	u
C=C1C(=O)O[C@H]2[C@H]1[C@H](OC(=O)CC(=O)O[C@@H]1C[C@@H](C)[C@@H]3C=CC(=O)[C@@]3(C)[C@H]3OC(=O)C(=C)[C@H]13)C[C@@H](C)[C@H]1C=CC(=O)[C@]12C	u	9%	u	-6%	-65%	u
O=C1C=CC2C3C(=O)N(c4ccccc4)C(=O)C3C1N2Cc1ccccc1 (configuration not stated)	u	13%	6µM*	0%	13µM*	2.8µM*
CCN(C(=O)Cn1c(=O)oc2cc(S(=O)(=O)N3CCCCCC3)ccc21)c1cccc(C)c1	x	0%	x	4%	-34%	x
CN(C)c1ccc(/C=C/c2cc[n+](C)c3ccccc23)cc1	u	8.2µM*	6µM*	16µM*	-70%	7.1µM*
CCc1cccc(NC(=O)c2ccc(NC(=O)N3CCSc4ncccc43)cc2)c1	x	u	x	-10%	2%	0%
O=C(CCl)Nc1nccs1	x	u	u	-12%	11µM*	11µM*
c1ccc2nc3ccccc3cc2c1	x	x	x	x	-17%	u
Cc1cccc(N2C(=O)NC(=O)/C(=C\C=C\c3ccco3)C2=O)c1	u	-23%	u	-23%	-38%	8.9µM*
CCOC(=O)Cn1cc(C(=O)c2ccccc2F)c2ccccc21	8%	20%	u	-4%	0%	3%
COc1ccc(C(c2nnnn2Cc2ccccc2)N2CCC3(CC2)C(=O)NCN3c2ccccc2)cc1 (configuration not stated)	-6%	x	u	x	-1%	11µM*
COc1ccc(C(=O)NCCn2cc(SC(C)c3ccccc3)c3ccccc32)cc1OC (configuration not stated)	u	23µM*	u	-19%	-20%	u
COC1CC2C=C(C)C=CC=CC(=O)NC(c3ccccc3)CC=CCCC(O)CC(=O)C2=C1O (configuration not stated)	2.8µM*	x	14µM*	x	-110%	u
O=C(CCN1CC1)OCCOC(=O)CCN1CC1	-30%	-15%	u	-20%	0%	1%
CCOC(=O)c1c(C)n(Cc2ccccc2)c2ccc(O)cc12	4%	5%	i	-9%	7%	18µM*
O=[N+]([O-])c1ccc(-[n+]2c(-c3ccccc3)cc(-c3ccccc3)cc2-c2ccccc2)cc1	x	14%	i	0%	-3%	-14%
N#CC(C#N)=Cc1ccc(C=C(C#N)C#N)cc1	u	9%	u	-6%	25µM*	u
NC(Cc1ccc(Cl)cc1)c1csc(Nc2ccccn2)n1 (configuration not stated)	22µM*	x	u	x	-106%	u
O=C1NCN(c2ccccc2)C12CCN(C(c1nnnn1Cc1ccccc1)C1CC1)CC2 (configuration not stated)	-7%	x	u	x	12%	u
Cc1c(C(=O)NCc2ccc3c(c2)OCO3)cnn1-c1ncc2c(n1)-c1ccccc1CC2	x	x	i	x	x	x
CCOC(=O)C1C(=O)N(C)C2(C)CC1c1cc(OC)ccc1O2 (configuration not stated)	4%	u	i	14%	-5%	13%
Cc1cccc(C)c1-n1nnnc1C(CCc1ccccc1)N1CCC2(CC1)C(=O)NCN2c1ccccc1 (configuration not stated)	0%	x	u	x	-7%	8%
Cc1ccsc1/C=C1\C(=O)NC(=S)N(C)C1=O	x	-13%	u	5%	-56%	u
COc1cccc(NC(=O)Cn2cc(C(=O)c3ccccc3)c3ccccc32)c1	x	u	x	u	-18%	10µM*
CC(C)(C)OC(=O)NCc1ccc(CNC(=O)c2[nH]cnc2C(=O)Nc2ccccc2F)cc1	u	x	u	x	-36%	-19%
SMILES	ATXN2 expr inh	Nrf2 block	S2 tox	A549 tox	HepG2 tox	TGFb inhibitor
Cn1c(=O)n(C)c2cc(CNCCc3ccccc3)ccc21	-13%	-14%	i	-9%	-9%	-6%
CC(Cc1ccccc1)N(C)Cc1ccco1 (configuration not stated)	0%	x	i	x	x	x
C[C@H]1COC2=C1C(=O)C(=O)c1c2ccc2c1CCCC2(C)C	3%	u	u	-24%	10µM*	4.5µM*
COc1ccc(OC(=O)N2C/C(=C/c3ccccc3)C(=O)/C(=C\c3ccccc3)C2)cc1	u	-5%	32µM*	-13%	-5%	u
CCCNC(=O)c1c(N)n(Cc2ccc3c(c2)OCO3)c2nc3ccccc3nc12	-27%	12%	i	-11%	-4%	u
Cc1ccc(N2C(=O)NC(=O)/C(=C\C=C\c3ccco3)C2=O)cc1	10µM*	3%	7.9µM*	0%	-50%	u
Cn1cccc1/C=C1\C(=O)NC(=O)N(Cc2ccco2)C1=O	9%	4%	i	1%	-5%	3%
COc1ccc(-c2ccc3c(c2)CN(C(=O)CCc2ccccc2)Cc2cnnn2-3)cc1	-27%	x	i	x	0%	u
Cc1ccc(N2Cc3ccccc3C2=N)cc1[N+](=O)[O-]	-10%	6%	i	4%	2%	4%
CN1[C@H]2CC[C@@H]1[C@@H](C(=O)O)[C@@H](OC(=O)c1ccccc1)C2	x	x	i	x	x	x
CCN(CC)c1ccc(/C=C2\C(=O)NC(=S)N(c3ccc(OC)cc3OC)C2=O)o1	-14%	-20%	u	13µM*	8%	48%
CCOC(=O)[C@]12Cc3c(cc(OC)c(OC)c3OC)[C@H]1N(C1CCCCC1)C(=O)c1ccccc12	6.3µM*	x	8.9µM*	x	x	x
CN(C(=O)Oc1cccc2cccnc12)c1ccccc1	4%	5%	i	0%	1%	3%
C=CCN1C(=O)c2ccccc2Sc2ccc(C(=O)N3CCC4(CC3)OCCO4)cc21	-15%	-26%	i	-3%	0%	0%
